# Screening data: PubChem, National Center for Advancing Translational Sciences (NCATS)
# Hits are enriched below; roughly 7.9% of the tested compounds scored in any of these assays.
# HT1080-NT tox: kills 2HG-producing HT-1080-NT fibrosarcoma cells. AID 686970. 1.6% of 360,000 active. Potency, µM (doses to about 46.1 µM), for the others: at the highest dose activity, negative = less viability, hits mostly cytotoxic. HT-1080-NT fibrosarcoma viability, CellTiter-Glo ATP luminescence, 48 h;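 further: NT is the 2HG producing partner of a matched IDH1 knockdown line; 0% = DMSO-treated cells and -100% = media-only wells without cells; nearly all actives have a fitted effect of over 55% in size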
#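 HT-1080-NT; 750 cells/well; 5% FBS RPMI; 48 h compound, 37 degrees C; CellTiter-Glo luminescence; curve fitting and curve-class assignment.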
# MCF10A rereplic: inducers of DNA re-replication in MCF 10A breast cells | MCF 10A DNA re-replication, Hoechst nuclear intensity, 48 h | Potency, µM (titrated, usually from 46.1 µM), for the others: at the top dose activity, positive = re-replication, most hits filed as activators | 2.9% of 350,000 active | AID 624296; further: % of control where 0% means no effect; nearly all actives have a fitted effect of over 50% in size
# HT1080 IDH1KD tx: HT-1080 IDH1 knockdown cell toxicity (counter line). HT-1080 IDH1 knockdown viability, ATP luminescence, 48 h. Potency, µM (highest dose often 46.1 µM), without a hit: at the highest dose activity, negative = toxicity, usual class: cytotoxic. 2% of 360,000 active;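 further: 0% = DMSO wells and -100% = cell-free medium wells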
#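 CellTiter-Glo luminescence after 48 h compound exposure at 37 degrees C of IDH1-knockdown HT-1080 cells in 5% FBS RPMI. %Activity scaled between DMSO wells and cell-free media wells, with curves fitted and assigned curve classes.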
# SW480 rerep: inducers of DNA re-replication in SW480 colon cancer cells. Potency, µM (highest dose often 46.1 µM), for inactives: at the highest dose re-replication activation, actives largely listed as activators. 1.8% of 340,000 active. SW480 DNA re-replication, Hoechst DNA content imaging, 48 h; further: % of control where 0% means no effect; nearly all actives have a fitted effect of over 55% in size
#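 Per well, 250 cells were exposed to pinned compound for 48 hr. Nuclear DNA was visualised with Hoechst (40 min, 37 C) and total object intensity recorded by fluorescence scanning.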
# KB-3-1 tox: kills parental KB-3-1 adenocarcinoma cells; KB-3-1 viability, CellTiter-Glo ATP luminescence, 72 h; Potency, µM (top dose mostly 46.1 µM), usual class: cytotoxic; 1.4% of 400,000 active; further: on the % scale 0 is the no-effect control and ±100 the full control effect; nearly all actives have a fitted effect of over 60% in size
#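 KB-3-1 parental drug-naive adenocarcinoma cells in DMEM/10% FBS, incubated 72 h at 37 C with pin-transferred compounds across a concentration series. Viability by CellTiter-Glo luminescence; concentration-response curves fitted after normalization.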
# KB-V1 cytotox: kills drug-selected multidrug resistant KB-V1 cells. KB-V1 MDR cells viability, CellTiter-Glo, 72 h. Potency, µM (series often up to 46.1 µM), most hits filed as cytotoxic. 3.4% of 400,000 active; further: on the % scale 0 is the no-effect control and ±100 the full control effect; nearly all actives have a fitted effect of over 60% in size
#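 Cells of the MDR subline KB-V1 are plated, dosed with compound at multiple concentrations, and incubated 72 h at 37 degrees C; CellTiter-Glo is then added and luminescence read after 10 min.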
# Active calls of the source: *; i = inactive; ? = inconclusive; . = not tested or not shown; [ ] = dose if it differs, or a comment. The call rests on the fitted dose curve; in most records, active means well fitted curve in the direction sought with a large enough effect; inconclusive means small, poorly fitted or top-dose-only effect, or another doubt; inactive means no such curve, though single readings can be large; an effect the other way counts as inactive or inconclusive. Potency means the concentration at half of the fitted maximal effect.
SMILES,HT1080-NT tox,MCF10A rereplic,HT1080 IDH1KD tx,SW480 rerep,KB-3-1 tox,KB-V1 cytotox
O=C(CNCc1ccccc1)Nc1ccccc1-c1ccccc1,-1%,23µM*,11%,-3%,i,i
CC/C(=N/NS(=O)(=O)c1ccc(Cl)cc1)c1ccc(O)cc1,15%,0%,6%,.,i,i
Cc1ccc(CSCC(=O)Nc2cc(S(=O)(=O)N3CCOCC3)ccc2OCC(F)(F)F)cc1,-6%,2%,-6%,6%,?,15µM*
COc1ccc(S(=O)(=O)C(C#N)c2nc3ccccc3nc2N2CCCC(C)C2)cc1 (configuration not stated),-9%,12µM*,-1%,2%,i,i
Cc1ccc(Sc2ncccc2COC(=O)Nc2ccccc2)cc1,?,18µM*,-29%,5%,?,i
O=C(N/N=C/c1cc(Br)cc(Br)c1O)c1cccc(N2CCCC2=O)c1,-12%,?,-22%,8.2µM*,?,i
Cc1ccc(Sc2ccc([N+](=O)[O-])cc2[N+](=O)[O-])nc1,16µM*,?,23µM*,?,?,i
COc1cc(OC)cc(C(=O)NC(C(=O)Nc2ccc3c(c2)OCCO3)C(C)C)c1 (configuration not stated),3%,10%,1%,-10%,i,i
CNc1cc(C(=O)O)nc2ccccc12,.,.,.,.,?,i
NC(=O)c1cccn1-c1ncc(C(F)(F)F)cc1Cl,13%,-7%,14%,-7%,i,i
Cn1c(=O)c2cc(NC(=O)NCCc3cccs3)ccc2n1Cc1ccccc1,-20%,.,-26%,.,?,i
Cc1cccc2c(=O)n(C(=O)c3ccccc3)c(N)nc12,-5%,.,-5%,.,i,?
CCN(CC)c1ccc(N=C2C(=O)Nc3ccccc32)cc1,?,?,21µM*,?,?,i
CCCn1c(C2CCCN2c2nc(-c3ccc(C)cc3)cs2)nc2ccccc21 (configuration not stated),?,?,?,?,18µM*,?
Cc1ncoc1C(=O)N1CCc2c([nH]c3ccccc23)C1c1ccccc1F (configuration not stated),?,19%,-20%,-1%,i,i
CCNC(=O)CCSc1nnc(-c2ccc(O)cc2)o1,.,.,.,.,i,i
COc1cccc(N2CCN(C(=O)CC(C)(C)CC3=NS(=O)(=O)c4ccccc4N3)CC2)c1,-14%,?,-12%,-4%,i,i
CCOC(=O)c1c(C)n(S(=O)(=O)c2ccc(C)cc2)c2ccc(NS(=O)(=O)c3ccc(C)cc3)cc12,.,.,.,.,i,?
CCOc1ccc(NC(=O)CN(C)C(=O)c2ccccc2OCc2c(C)noc2C)cc1OCC,-1%,3%,2%,-1%,i,i
COc1cccc(Nc2nc(N)nc(CCl)n2)c1,7.3µM*,18µM*,10µM*,15µM*,i,i
